Bioassay records deposited in PubChem BioAssay by several laboratories.
Compounds with a hit are over-represented: about 4.7% of the library has one in this group of screens.
SDO1 yeast rescue: growth rescue of sdo1-depleted yeast, primary screen, S. cerevisiae, bone marrow failure model; S. cerevisiae sdo1-depleted JHY4D growth rescue, OD600 30 h; active compounds read high; pdr5 snq2 efflux-pump mutant strain; z-score at 10 µM; 140,000 tested, 0.21% active; AID 817, 2007;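 active = z-score above 3 at both the 24 hr and the 30 hr optical density reads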;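 note: z-score against mean and SD of all compound wells on the same plate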
hDAT+cocaine: changed hDAT dopamine uptake under cocaine IC80, either direction, primary screen, cocaine antagonist project, cell-based, LLC-PK1 hDAT, [14C]-dopamine uptake, MLSMR. AID 449768, 2010. 110,000 tested, 1.3% active. LLC-PK1 hDAT cells, [14C]-dopamine uptake with cocaine IC80; actives deviate in either direction. B-score at 10 µM;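 active = Z score or B-score, a plate-position-corrected score, falls beyond the plate's 99.7% confidence bounds, in either direction; inactive = both scores lie inside the 99.7% bounds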;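 note: scored against the spread of the other compound wells on the same plate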
Target sequence (Q01959 whole entry, looked up): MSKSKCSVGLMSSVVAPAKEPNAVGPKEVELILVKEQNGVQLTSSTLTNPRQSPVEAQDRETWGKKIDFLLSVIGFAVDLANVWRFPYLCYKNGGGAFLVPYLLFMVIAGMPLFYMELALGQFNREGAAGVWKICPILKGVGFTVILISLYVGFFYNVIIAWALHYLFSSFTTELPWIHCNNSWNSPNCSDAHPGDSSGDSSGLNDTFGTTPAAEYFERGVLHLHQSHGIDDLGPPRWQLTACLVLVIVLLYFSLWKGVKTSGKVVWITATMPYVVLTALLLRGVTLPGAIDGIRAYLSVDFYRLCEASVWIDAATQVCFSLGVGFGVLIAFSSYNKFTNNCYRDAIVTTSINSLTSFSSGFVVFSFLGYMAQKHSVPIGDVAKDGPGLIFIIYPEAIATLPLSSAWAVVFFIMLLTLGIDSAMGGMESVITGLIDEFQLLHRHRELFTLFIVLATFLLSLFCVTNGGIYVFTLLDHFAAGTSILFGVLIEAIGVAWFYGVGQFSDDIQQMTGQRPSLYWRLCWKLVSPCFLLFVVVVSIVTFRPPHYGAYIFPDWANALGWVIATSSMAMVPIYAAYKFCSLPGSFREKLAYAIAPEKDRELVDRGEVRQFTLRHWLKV
PLK1 PBD inh: Plk1 polo box domain binding inhibitors, primary screen, biochemical, fluorescence polarization | Serine/threonine-protein kinase PLK1 (Homo sapiens), P53350 | Plk1 PBD phosphopeptide binding | inhibition, %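 (tested at about 20 µM)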 | 97,000 tested, 0.13% active | AID 693, 2007; in the data active = inhibition above about 34%, passing the limit was not always enough
Pyk2 oligo antag: antagonists of Pyk2 self-association, primary screen, Q293 cells, FERM NanoBiT luminescence, HTS | Protein-tyrosine kinase 2-beta (Homo sapiens), Q14289 | active compounds read low | z-score (the deposit names both 25 µM and 10 µM) | 99,000 tested, 0.83% active | AID 1347419, 2020;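 active = Z-score of -3 or lower, scaled per plate to the spread of control and sample wells; inactive = z-score above -3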;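 note: negative z-score means lost luminescence so less FERM oligomerization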
Cav3 T inh: Cav3.2 calcium influx blockers – cell-based, Fluo-4 calcium fluorescence, FDSS, MLSMR library, primary screen; Voltage-dependent T-type calcium channel subunit alpha-1H (Homo sapiens), O95180; Cav3.2-expressing cells; active compounds read low; B-score at 10 µM; 100,000 tested, 4% active; AID 449739, 2010;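 active = single-dose well whose peak fluorescence ratio is a statistical outlier from its plate by either plate-standardised score or position-corrected B-score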
PLK1 kinase inh: human PLK1 kinase inhibitors, primary screen, biochemical, TR-FRET. Serine/threonine-protein kinase PLK1 (Homo sapiens), P53350. recombinant PLK1 kinase, TR-FRET peptide phosphorylation. inhibition, % at 10 µM. 97,000 tested, 0.53% active. AID 619, 2007;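 active = inhibition of 50% or more in the single-concentration screen; inactive = inhibition below 50%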;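 note: 0% = DMSO max control and 100% = H-89 dihydrochloride min control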
Starred values were filed as active, the others as inactive; . = no result shown.

SMILES	SDO1 yeast rescue	hDAT+cocaine	PLK1 PBD inh	Pyk2 oligo antag	Cav3 T inh	PLK1 kinase inh
O=C(NC1CCCCC1)c1nc2c(nnn2Cc2ccccc2Cl)c(=O)[nH]1	0	-0.019	14	-0.42	-5.3*	-9
N#C/C(=N\Nc1ccccc1Cl)C(=O)c1ccccc1	-1.6	.	-10	-1.2	.	-8
Brc1ccc(OCCOCCOc2cccc3cccnc23)cc1	.	-0.72	-22	0.2	.	-3
Cc1ccc(Cc2c(C)nc3nc(SCC(=O)NCc4ccco4)nn3c2C)cc1	-1.5	-0.042	11	0.04	-1.3	-6
CCCOc1ccc(C(=O)N2CCN(c3ccc(N)cc3Cl)CC2)cc1	-1	0.94	-15	-3.9*	-0.037	-17
O=C(NCc1ccco1)c1ccccc1NS(=O)(=O)c1ccc(Br)s1	-0.58	-0.83	-4	-1.7	-6.1*	-9
CCOC(=O)C1=C(C)NC(=O)NC1c1ccc(OC(=O)c2ccco2)cc1 (stereo not given)	-0.61	1	-1	-0.34	-0.54	-14
O=[n+]1c2c(n([O-])c3cc(Cl)ccc31)CCCC2	2.7	0.97*	9	0.01	0.88	-3
Cn1c(=O)[nH]c(=O)c2c1nc(N1CCC(Cc3ccccc3)CC1)n2Cc1ccccc1	-1.6	-0.51	13	.	-0.79	-1
Nc1[nH]nc2nc(N3CCOCC3)nc(-c3ccccc3)c12	0.01	2	-7	-0.67	0.85	68*
O=C1CC(SC(=Nc2ccccc2)Nc2ccccc2)C(=O)N1c1cccc2ccccc12 (stereo not given)	-1.3	0.79	-12	-3*	0.0022	3
C=C(c1ccc(O)cc1)c1ccc(O)cc1	-0.77	-0.13	-22	-4.6*	-0.47	7
O=C(C(Sc1ccccc1)c1ccccc1)N1CCN(c2ccccc2F)CC1 (stereo not given)	-1.1	-0.018	8	-2.1	-4*	-11
COc1ccc(Nc2nc(NCCO)nc(OC)n2)cc1	0.17	-0.57	2	1.6	0.44	-1
O=S(=O)(NCCSCc1ccc(Cl)cc1Cl)c1ccc2c(c1)OCCO2	0.04	0.42	6	-2.3	-4.5*	4
C=CCn1c(SCC(=O)NC2CCCc3ccccc32)nnc1-c1ccncc1 (stereo not given)	0.11	.	.	.	.	.
CC1CN(C(=O)N2c3ccccc3Sc3ccccc32)C(C)CC1=O (stereo not given)	-0.97	-0.22	-24	-1.1	-4.6*	-17
Cc1ccc(Cn2c(C(C)Nc3nc(-c4ccc(F)cc4)cs3)nc3cc(C(F)(F)F)ccc32)cc1 (stereo not given)	.	-0.23	.	.	0.4	.
CC(C)CC(CO)N1CCN(C(=O)c2ccc(Cl)cc2)CCC1=O (stereo not given)	.	0.012	.	.	-0.13	.
CC12CC(NC(=O)N1c1cccc(C(=O)NCc3ccccc3)c1)c1ccccc1O2 (stereo not given)	1.9	.	-13	.	.	-12
CCOC(=O)CSC1=C(C#N)C(c2ccc(C)cc2)C(C(=O)OC)C(=O)N1 (stereo not given)	-0.64	-0.48	8	0.57	0.85	-35
Cn1c(SCC(=O)c2ccc3c(c2)OCCO3)nnc1C1CC1	1.1	-0.13	3	0.36	0.00014	61*
CSCCC(NS(=O)(=O)c1ccc(Cl)cc1)C(=O)OCC(=O)N(C(C)C)C(C)C (stereo not given)	-0.46	0.58	-28	0.08	-3.4*	-6
CCCOC1OC(=O)c2c1ccc(OC)c2OC (stereo not given)	0.56	.	.	1.3	.	.
C#C[C@]1(O)CCC2C3CCC4=Cc5oncc5CC4(C)C3CCC21C (stereo not given in full)	.	-0.6	.	.	-4.8*	.
SMILES	SDO1 yeast rescue	hDAT+cocaine	PLK1 PBD inh	Pyk2 oligo antag	Cav3 T inh	PLK1 kinase inh
Cc1ccc(-c2noc(CN(C(=O)C(c3ccccc3)c3ccccc3)C(C)C)n2)cc1	-0.85	0.023	-7	-2.4	-8.5*	-2
CCn1c(SCC(=O)c2ccc(Cl)cc2)nnc1-c1cccs1	-1.2	0.73	6	-0.97	-0.35	-3
CCN(CC)S(=O)(=O)c1cc([N+](=O)[O-])ccc1NNC(=O)Nc1ccccc1OC	0.09	0.24	-12	-0.83	-9.1*	0
COc1ccc(-c2nc(CN3CCC(C(=O)N4CCc5ccccc54)CC3)c(C)o2)cc1OC	-0.35	1.1	-10	.	-4.1	61*
CCCS(=O)(=O)N1CCc2cc(OC)c(OC)cc2C1	1.1	-8.2*	-10	1.6	-0.63	-8
O=[N+]([O-])c1cc(S(=O)(=O)Nc2cccc(C(F)(F)F)c2)ccc1-n1nnc2ccccc21	-0.78	0.54	-15	-1.9	-5.6*	-9
CCOC(=O)C1CN(S(=O)(=O)c2ccc(OC)cc2)c2cc(S(=O)(=O)CC)ccc2O1 (stereo not given)	-0.7	-7.9*	5	0.66	1.3	-4
CC(C)c1nc2n[nH]c(N)c2c2c1CSC(C)(C)C2	-0.64	-0.028	-14	0.27	-0.01	59*
O=C(c1ccc(Cl)cc1)N1CCC(O)(CSc2ccc(Cl)cc2)CC1	-1.4	0.59	29	-0.79	-6.5*	-3
O=C(CN1CCN(Cc2ccccc2)CC1)Nc1cccc(C(F)(F)F)c1	-0.15	-0.56	-11	0.74	-6.6*	-13
CC1=C(C(=O)OCc2ccc3c(c2)OCO3)C(c2ccc(Cl)cc2)NC(=O)N1 (stereo not given)	0.06	0.87	-11	-3.2*	-0.61	-6
O=C(CSCc1cnn(-c2ccccc2)c1-n1cccc1)NCc1cccs1	-0.65	0.18	-26	1.7	-6.3*	-11
Cc1csc(Sc2ccc([N+](=O)[O-])cc2C(=O)OCC(=O)NC(=O)NC(C)(C)C)n1	-1.5	-0.41	-32	-1.1	.	-5
c1ccc(-c2nnc(N3CCN(c4ccccn4)CC3)c3ccccc23)cc1	-1.8	1.4	2	-2.4	-5.6*	-23
C/C(=C\C(=O)c1ccncc1)Nc1ccccc1O	-1	0.79	-15	-0.27	-5.7*	-12
COc1ccc(NS(=O)(=O)c2ccc(NC(=S)NC(=O)/C=C/c3ccccc3)cc2)nn1	-0.75	.	.	.	.	.
CCCC(=O)N1c2ccccc2C(N(C(C)=O)c2ccccc2)CC1C (stereo not given)	-0.39	0.61	-9	1.6	.	-8
CC(C)(C)NC(=O)[C@@H]1CN(Cc2cccnc2)CCN1C[C@@H](O)C[C@@H](Cc1ccccc1)C(=O)N[C@H]1c2ccccc2C[C@H]1O	.	0.012	.	.	.	.
Cc1nnc(N2C(=O)C(O)=C(C(=O)c3ccco3)C2c2ccc(F)cc2)s1 (stereo not given)	0.76	0.41	-12	.	0.48	-2
Oc1ccc(Oc2ccc3c(C(F)(F)F)cc(C(F)(F)F)nc3n2)cc1	-1.9	-0.63	-14	-1.3	-6.9*	-8
CC12CCC(=O)N1c1c(sc3nc(N4CCOCC4)c4c(c13)CCCC4)C(=O)N2 (stereo not given)	-0.12	3.2*	16	0.19	2.2	-13
CCOC(=O)N1CCC(NC(=O)CSCc2cnn(-c3ccccc3)c2-n2cccc2)CC1	0	3.2*	-3	0.48	-0.021	-7
